# The list is not random: actives were taken first. Their share in the collection is about 0.41%.
# aGlu spleen mod – lysosomal alpha-glucosidase (human) modulation. P10253. actives 0.006% (n = 240,000). Potency, µM (series often up to 79.9 µM), most hits filed as inhibitors. human spleen homogenate, 4-MU-alpha-glucoside fluorescence
#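 AC50 values come from Hill-equation fits of concentration-response data, normalized to no-enzyme and full-activity controls. Enzyme source: 1 ug human spleen homogenate; 1 mM fluorogenic 4-MU glucoside, pH 5.0 citrate buffer, 37 C, 40 min.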
# N370S GC mod – inhibitors or activators of N370S glucocerebrosidase for Gaucher disease; P04062; N370S GC spleen homogenate, 4MU-glucoside fluorescence; actives 0.092% (n = 330,000); Potency, µM (highest dose often 59.4 µM), actives largely listed as inhibitors
# GLA inh pH 4.5 – inhibitors of human alpha-galactosidase A at pH 4.5; P06280; AID 1467; activity change, negative = inhibition, % at 105 µM; 230,000 tested, under 10 active; purified enzyme, 4-MU-alpha-Gal fluorescence, pH 4.5
# GAA glycogen mod – GAA glycogen-cleavage inhibition or activation. Potency, µM (highest dose often 76.4 µM), most hits filed as inhibitors. actives 0.38% (n = 300,000). recombinant GAA, glycogen substrate, Amplex Red glucose oxidase fluorescence. P10253;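 further: the screen sought inhibitors and activators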
#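 Recombinant human enzyme (4 nM); glycogen substrate; 37 C, 40 min, pH 5.0. Readout: coupled glucose oxidase/Amplex Red fluorescence.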
# GAA inhib – inhibitors of human lysosomal alpha-glucosidase; P10253; purified human GAA, 4-MU-alpha-glucoside fluorescence; Potency, µM (doses to about 76.9 µM), hits mostly inhibitors; actives 0.005% (n = 200,000)
#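 Activity normalized between no-enzyme (basal) and enzyme-only wells. Conditions: 4 nM human enzyme, 400 uM fluorogenic substrate, citrate/phosphate pH 5.0 with Tween-20, 20 min room temperature, compounds up to 77 uM.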
# aGal spleen mod – alpha-galactosidase A (human) modulation; human spleen homogenate, 4MU-alpha-Gal fluorescence, 40 min; Potency, µM (top dose mostly 80 µM), hits mostly inhibitors; actives 0.008% (n = 240,000); AID 2107
# Target sequence (P06280 32-429 limits assumed): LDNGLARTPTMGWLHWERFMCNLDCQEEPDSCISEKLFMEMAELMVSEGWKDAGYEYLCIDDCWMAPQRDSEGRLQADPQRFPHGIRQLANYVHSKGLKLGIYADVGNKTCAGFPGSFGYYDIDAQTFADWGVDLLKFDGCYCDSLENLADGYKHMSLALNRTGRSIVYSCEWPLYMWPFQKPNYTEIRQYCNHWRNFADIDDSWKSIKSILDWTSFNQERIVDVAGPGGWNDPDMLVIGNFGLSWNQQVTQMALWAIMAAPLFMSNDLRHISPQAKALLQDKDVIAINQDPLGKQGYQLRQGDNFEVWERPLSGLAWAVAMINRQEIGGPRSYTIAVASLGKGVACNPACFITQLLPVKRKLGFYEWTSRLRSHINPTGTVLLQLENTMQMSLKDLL
#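 Human spleen homogenate (1 ug) was the enzyme source, with 4-methylumbelliferyl-alpha-D-galactopyranoside (1 mM final) in pH 5.0 citrate buffer with 0.01% Tween-20. Compounds were titrated; after 40 min at 37C, NaOH/glycine stop, 4-MU fluorescence read; AC50 from Hill fits.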
# A number is an active result; 0 = inactive; ? = inconclusive; - = not tested or not shown; [ ] = another dose, or the depositor's remark. The call rests on the fitted dose curve; in most records, active means well fitted curve in the direction sought with a large enough effect; inconclusive means small, poorly fitted or top-dose-only effect, or another doubt; inactive means no such curve, though single readings can be large; an effect the other way counts as inactive or inconclusive.
SMILES,aGlu spleen mod,N370S GC mod,GLA inh pH 4.5,GAA glycogen mod,GAA inhib,aGal spleen mod
Cc1ccc(Nc2c(N)c(=O)oc3ccccc23)cc1,0,0,0,20µM,0,0
COc1ccc(N(CC(=O)NC2CCCC2)S(=O)(=O)c2c(C)[nH]c(=O)[nH]c2=O)cc1,0,8.9µM,0,0,0,0
Oc1cc(O)c2c(c1)O[C@H](c1ccc(O)c(O)c1)[C@H](O)C2,0,0,0,10µM,-,0
CC(=O)N1CCN(c2ccc(NC(=O)C(c3ccccc3)c3ccccc3)cc2)CC1,-,13µM,-,0,-,-
CCCCOC(=O)c1cc(Cl)c(O)c(OC)c1,0,0,0,0,0,0
Cc1ccc(CNc2oc(-c3cccs3)nc2C#N)cc1,0,0,0,22µM,?,?
Oc1ccccc1-c1nc2c3ccccc3c3ccccc3c2[nH]1,0,?,0,0,?,?
Oc1ccc(/C=N/Nc2nc(-c3cccnc3)nc3ccccc23)c(O)c1,0,0,0,?,-,0
O=C1CC(Nc2ccc(N3CCOCC3)cc2)C(=O)N1C1CCCCC1 (stereo unspecified),0,0,0,13µM,0,0
CN(C)C(C(=O)Nc1cc(Cl)cc(Cl)c1)c1ccccc1 (stereo unspecified),0,0,0,0,?,0
Cc1ccc(C)c(NC(=O)C2CCCN(S(=O)(=O)c3ccc4[nH]c(=O)ccc4c3)C2)c1 (stereo unspecified),-,0,-,32µM,-,-
CCCN(CCC)Cc1c(C(=O)N/N=C/c2ccco2)nnn1-c1nonc1N,-,0,-,0,-,-
CCN(CC)CCOC(=O)c1ccc(NC(=O)c2ccc(Cl)c(S(=O)(=O)N3CCCCCC3)c2)cc1,0,0,0,0,?,0
CC(=O)Oc1cc2oc(=O)cc(C)c2cc1OC(C)=O,?,?,?,7.9µM,?,?
CCOC(=O)c1[nH]c2ccc(OC)cc2c1NS(=O)(=O)c1ccc(Cl)s1,0,0,0,0,0,0
Cc1ccc(Nc2c(-c3ccsc3)nc3c(C)cccn23)cc1,-,-,-,11µM,-,-
C=C(C)/C=N/NC(=S)Nc1ccc(S(=O)(=O)N2CCOCC2)cc1,0,0,0,25µM,-,0
CNc1nc2c3ccccc3n(C(C)=O)c2s1,0,0,0,25µM,0,0
C=CCn1c(-c2cc(-c3ccccc3)sc2N)n[nH]c1=S,0,0,0,22µM,0,0
CSc1nccc(Oc2cccc(C#N)c2)n1,0,0,0,0,0,0
C=CCn1c(C)cc(C(=O)Cn2ncc(Cl)c(Cl)c2=O)c1C,0,0,0,0,0,0
Cc1c(O)ccc(/C=N/Nc2nc(-c3cccnc3)nc3ccccc23)c1O,0,?,0,35µM,0,0
COc1cc(C(Nc2ccccn2)c2ccc3ccc(C)nc3c2O)cc(OC)c1O (stereo unspecified),0,0,0,18µM,0,0
CC1CCC/C(=N/Nc2ccc([N+](=O)[O-])cc2[N+](=O)[O-])C1 (stereo unspecified),0,0,0,16µM,0,0
Cc1cc(C)c(C)c(OCCN2CC(C)OC(C)C2)c1 (stereo unspecified),-,0,-,0,-,-
SMILES,aGlu spleen mod,N370S GC mod,GLA inh pH 4.5,GAA glycogen mod,GAA inhib,aGal spleen mod
CCOc1ccc(N(CC)S(=O)(=O)c2c(C)[nH]c(=O)[nH]c2=O)cc1,-,0,-,0,-,-
CCOc1ccc(N(CC(=O)Nc2ccc(OC)cc2)S(=O)(=O)c2c(C)[nH]c(=O)[nH]c2=O)cc1,0,?,0,0,0,0
N#Cc1nc(Cc2ccccc2)oc1NCc1ccccc1,0,0,0,50µM,0,0
COc1cc(C(=O)OCCC(C)C)cc(OC)c1O,0,0,0,11µM,0,0
C/C(=N\Nc1ccc(Cl)cc1)c1ccccn1,0,0,0,7.1µM,0,0
CCOc1ccc(NC(=O)Nc2cccs2)cc1,0,0,0,20µM,0,0
Cc1ccc(N/C=C/C(=O)c2ccco2)c(O)c1,0,0,0,8.9µM,-,0
C/C=C(/C)C(=O)OC1C(OC(C)=O)[C@@]2(CO)C(O)C[C@@]3(C)C(=CCC4[C@@]5(C)CCC(OC6OC(C(=O)O)[C@@H](O[C@@H]7OC(CO)C(O)C(O)C7O)C(O)[C@H]6O[C@@H]6OC(CO)C(O)C(O)C6O)[C@](C)(CO)C5CC[C@@]43C)C2CC1(C)C (stereo partly specified),0,16µM,0,-,-,?
C#CCOCCOCCOCCNc1nc(N2CCOCC2)nc(N2CCN(C(=O)[C@H]([C@@H](C)CC)n3cc(CCCN=C(N)N)nn3)CC2)n1,0,0,0,0,0,0
CCOC(=O)c1c(N)sc2c1CCC(C)C2 (stereo unspecified),0,0[2.35 µM],0,?,0,0
COc1ccc(Cn2nc(C)cc2C)cc1OC,0,0,0,0,0,0
Cc1c(C)n(Cc2ccccc2)c2ccc(C(=O)NCCN3CCOCC3)cc12,-,?,-,0,-,-
CCOC(=O)N1CCN(c2ccccc2O)CC1,0,0,0,11µM,0,0
O=C(CSc1cn(CCNC(=O)c2c(F)cccc2F)c2ccccc12)Nc1ccccc1F,-,-,-,0,-,-
CC(OC(=O)c1ccc2ncsc2c1)C(=O)Nc1ncc(Cl)cc1Cl (stereo unspecified),0,0,0,0,0,0
CCOc1cc(/C=C2\SC(=O)N=C2N)ccc1O,0,0,0,0,0,0
CCOc1ccc(NC(=O)CN(c2ccc(OCC)cc2)S(=O)(=O)c2c(C)[nH]c(=O)[nH]c2=O)cc1,0,6.3µM,0,0,0,0
Oc1ccccc1N=Cc1ccc[nH]1,0,0,0,2.8µM,0,0
COCCCNC(=S)Nc1ccc(N2CCCCC2)cc1,0,0,0,14µM,0,0
O=C(CCc1ccc(O)cc1)NNC(=S)NCCc1ccccc1,0,0,0,?,0,0
CC(=O)n1c2ccccc2c2nc(NC(C)C)sc21,0,0,0,0,0,0
CCOc1ccc2nc(N(CCN(C)C)C(=O)/C=C/c3cccs3)sc2c1,-,0,-,-,-,-
O=C(CNC(=S)N(CCCN1CCOCC1)Cc1cccs1)NC1CCCCCCC1,0,4µM,0,0,0,0
O=[N+]([O-])c1cc2nc(O)c(O)nc2cc1[N+](=O)[O-],0,13µM,0,-,-,0
CCn1c(C)c(/C=N/Nc2nc3ccccc3s2)c2ccccc21,0,0,0,25µM,0,0
SMILES,aGlu spleen mod,N370S GC mod,GLA inh pH 4.5,GAA glycogen mod,GAA inhib,aGal spleen mod
CCOc1ccccc1/C=C/c1onc(C)c1S(=O)(=O)N1CCC(C(=O)N(CC)CC)CC1,-,0,-,-,-,-
Cc1cc(C)cc(-n2nnc(C(=O)NCc3ccco3)c2N)c1,0,0,0,0,0,0
O=C(O)c1cccnc1SCC(=O)C12CC3CC(CC(C3)C1)C2,0,0,0,0,-,0
Fc1ccc(N=Cc2ccc[nH]2)cc1,-,0,-,0,-,-
Cc1cc(=O)n(-c2ccc(O)cc2)[nH]1,0,0,0,14µM,0,0
C=CCNC(=S)NN=C1CCCCCCC1,0,0,0,35µM,0,0
CC(C)c1cc(NC(=O)C(C)(C)C)cc(C(C)C)c1O,0,0,0,32µM,0,0
CN(C)c1ccc(N=Cc2ccco2)cc1,0,0,0,?,0,0
Cn1c(CNc2ccccc2O)nc2ccccc21,0,0,0,14µM,0[15.4 µM],0
CCOc1ccc(C(C)=O)cc1COc1ccc(-c2nnco2)cc1,-,11µM,-,-,-,-

# High-throughput results (PubChem)
